For 17 sequences, binding signal results are on record in article PMC11006913.

Common to all, as to assay: PBM; 200 nM protein, PBS
Details in all cases: dsDNA, one strand shown

Assay [1] concerns the target HOXB4 (Homo sapiens, UniProt P17483 148-234).
Assay [2] has as its target HOXB4 (Homo sapiens, UniProt P17483 148-234, V174I).
Another assay has as its target HOXA4 (Homo sapiens, UniProt Q00056 201-287, R217L).
Assay [3] has as its target HOXC10 (Homo sapiens, UniProt Q9NYD6 254-340).
Assay [4] deals with HOXC10 (Homo sapiens, UniProt Q9NYD6 254-340, K271E).
Sequence of HOXC10 (Homo sapiens, UniProt Q9NYD6 254-340, K271E) (Q9NYD6 254-340 K271E): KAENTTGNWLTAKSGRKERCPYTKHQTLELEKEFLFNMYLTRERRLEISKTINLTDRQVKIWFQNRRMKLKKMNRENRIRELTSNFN
Assay [5] addresses VAX1 (Homo sapiens, UniProt Q5SQQ9 86-172).
Assay [6] has as its target VAX1 (Homo sapiens, UniProt Q5SQQ9 86-172, T142I).
Assay [7] addresses VAX1 (Homo sapiens, UniProt Q5SQQ9 86-172, K157R).
The target of another assay is T1, NKX2-6 (Homo sapiens, UniProt A6NCS4 118-204, R150C).
T1 sequence: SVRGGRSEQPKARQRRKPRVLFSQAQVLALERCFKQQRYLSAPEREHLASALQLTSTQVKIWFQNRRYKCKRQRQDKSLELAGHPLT

Assay [8] deals with PRRX1 (Homo sapiens, UniProt P54821 80-166, F113S).
Sequence of PRRX1 (Homo sapiens, UniProt P54821 80-166, F113S) (P54821 80-166 F113S): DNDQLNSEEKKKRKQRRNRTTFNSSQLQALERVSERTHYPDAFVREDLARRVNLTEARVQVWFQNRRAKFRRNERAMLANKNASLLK
For assay [9], the target named is PRRX1 (Homo sapiens, UniProt P54821 80-166).
Sequence of PRRX1 (Homo sapiens, UniProt P54821 80-166) (P54821 80-166): as the sequence (P54821 80-166 F113S) above, with S34F counted along it
The target of assay [10] is T2, PAX4 (Homo sapiens, UniProt O43316 9-242, R200K).
T2 sequence: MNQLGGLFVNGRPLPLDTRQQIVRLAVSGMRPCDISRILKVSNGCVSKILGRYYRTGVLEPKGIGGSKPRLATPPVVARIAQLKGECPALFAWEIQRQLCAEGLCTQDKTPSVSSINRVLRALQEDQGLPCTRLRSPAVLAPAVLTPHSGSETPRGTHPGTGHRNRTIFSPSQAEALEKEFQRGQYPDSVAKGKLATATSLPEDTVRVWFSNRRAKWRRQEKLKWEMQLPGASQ

Assay [11] deals with T3, PAX4 (Homo sapiens, UniProt O43316 9-242).
T3 sequence: T2 sequence with K192R

Assay [12] has as its target ALX3 (Homo sapiens, UniProt O95076 139-225, N203Q).
The target in assay [13] is T4, PAX4 (Homo sapiens, UniProt O43316 9-242, R200Q).
T4 sequence: T2 sequence with K192Q

The target of assay [14] is T5, PAX4 (Homo sapiens, UniProt O43316 9-242, F177V).
T5 sequence: T2 sequence with F169V, K192R

For assay [15], the target named is ALX3 (Homo sapiens, UniProt O95076 139-225).
Sequence of ALX3 (Homo sapiens, UniProt O95076 139-225) (O95076 139-225): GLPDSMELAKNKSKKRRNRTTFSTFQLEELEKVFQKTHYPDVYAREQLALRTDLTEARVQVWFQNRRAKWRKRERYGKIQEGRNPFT
The target of assay [16] is T6, PAX4 (Homo sapiens, UniProt O43316 9-242, F177Y).
T6 sequence: T2 sequence with F169Y, K192R

The target of assay [17] is ALX3 (Homo sapiens, UniProt O95076 139-225, L168Q).
Sequence of ALX3 (Homo sapiens, UniProt O95076 139-225, L168Q) (O95076 139-225 L168Q): as the sequence (O95076 139-225) above, with L30Q counted along it
For assay [18], the target named is ALX3 (Homo sapiens, UniProt O95076 139-225, L168V).
Sequence of ALX3 (Homo sapiens, UniProt O95076 139-225, L168V) (O95076 139-225 L168V): as the sequence (O95076 139-225) above, with L30V counted along it
Assay [19] addresses T7, PAX4 (Homo sapiens, UniProt O43316 9-242, R227W).
T7 sequence: T2 sequence with K192R, R219W

The target of assay [20] is ALX3 (Homo sapiens, UniProt O95076 139-225, N203S).
Sequence of ALX3 (Homo sapiens, UniProt O95076 139-225, N203S) (O95076 139-225 N203S): as the sequence (O95076 139-225) above, with N65S counted along it
Assay [21] addresses MSX2 (Homo sapiens, UniProt P35548 130-214, R199I).
In assay [22] the target is MSX2 (Homo sapiens, UniProt P35548 130-214).
Sequence of MSX2 (Homo sapiens, UniProt P35548 130-214) (P35548 130-214): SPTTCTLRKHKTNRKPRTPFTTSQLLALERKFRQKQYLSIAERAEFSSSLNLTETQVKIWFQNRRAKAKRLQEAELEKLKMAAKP
In assay [23] the target is MSX2 (Homo sapiens, UniProt P35548 130-214, F161Y).
Sequence of MSX2 (Homo sapiens, UniProt P35548 130-214, F161Y) (P35548 130-214 F161Y): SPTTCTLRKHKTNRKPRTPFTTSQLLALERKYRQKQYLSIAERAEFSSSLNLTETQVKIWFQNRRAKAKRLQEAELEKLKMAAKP
Assay [24] has as its target HOXA2 (Homo sapiens, UniProt O43364 129-215, R185T).
For assay [25], the target named is HOXA2 (Homo sapiens, UniProt O43364 129-215, R185K).
Sequence of HOXA2 (Homo sapiens, UniProt O43364 129-215, R185K) (O43364 129-215 R185K): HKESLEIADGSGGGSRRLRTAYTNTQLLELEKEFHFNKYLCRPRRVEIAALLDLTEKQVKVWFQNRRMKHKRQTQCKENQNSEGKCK
Assay [26] deals with HOXA2 (Homo sapiens, UniProt O43364 129-215, Y150S).
Sequence of HOXA2 (Homo sapiens, UniProt O43364 129-215, Y150S) (O43364 129-215 Y150S): as the sequence (O43364 129-215 R185K) above, with Y22S, K57R counted along it
In assay [27] the target is HOXA2 (Homo sapiens, UniProt O43364 129-215).
Sequence of HOXA2 (Homo sapiens, UniProt O43364 129-215) (O43364 129-215): as the sequence (O43364 129-215 R185K) above, with K57R counted along it
Assay [28] has as its target HOXD13 (Homo sapiens, UniProt P35453 263-343, T313R).
In assay [29] the target is HOXD13 (Homo sapiens, UniProt P35453 263-343).
Sequence of HOXD13 (Homo sapiens, UniProt P35453 263-343) (P35453 263-343): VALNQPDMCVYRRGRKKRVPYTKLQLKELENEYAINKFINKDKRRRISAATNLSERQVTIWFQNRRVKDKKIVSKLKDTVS
Assay [30] concerns the target HOXD13 (Homo sapiens, UniProt P35453 263-343, T313A).

Changes are numbered by the printed parent chain.

Sequence of HOXB4 (Homo sapiens, UniProt P17483 148-234) (P17483 148-234): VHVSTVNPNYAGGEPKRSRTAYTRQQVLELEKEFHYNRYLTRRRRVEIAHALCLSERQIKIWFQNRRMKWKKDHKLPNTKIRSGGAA
Sequence of HOXB4 (Homo sapiens, UniProt P17483 148-234, V174I) (P17483 148-234 V174I): as the sequence (P17483 148-234) above, with V27I counted along it
Sequence of HOXC10 (Homo sapiens, UniProt Q9NYD6 254-340) (Q9NYD6 254-340): as the sequence (Q9NYD6 254-340 K271E) above, with E18K counted along it
Sequence of ALX3 (Homo sapiens, UniProt O95076 139-225, N203Q) (O95076 139-225 N203Q): as the sequence (O95076 139-225) above, with N65Q counted along it
Sequence of HOXA2 (Homo sapiens, UniProt O43364 129-215, R185T) (O43364 129-215 R185T): as the sequence (O43364 129-215 R185K) above, with K57T counted along it
Sequence of HOXA4 (Q00056 201-287 R217L): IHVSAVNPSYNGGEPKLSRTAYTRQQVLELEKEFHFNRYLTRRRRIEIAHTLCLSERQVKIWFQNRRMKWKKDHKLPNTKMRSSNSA
Sequence of VAX1 (Homo sapiens, UniProt Q5SQQ9 86-172, T142I) (Q5SQQ9 86-172 T142I): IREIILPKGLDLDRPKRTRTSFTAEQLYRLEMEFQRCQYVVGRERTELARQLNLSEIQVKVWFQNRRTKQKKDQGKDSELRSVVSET
Sequence of HOXD13 (Homo sapiens, UniProt P35453 263-343, T313R) (P35453 263-343 T313R): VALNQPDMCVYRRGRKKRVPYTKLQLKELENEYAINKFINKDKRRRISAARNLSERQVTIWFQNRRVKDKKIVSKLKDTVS
Sequence of HOXD13 (Homo sapiens, UniProt P35453 263-343, T313A) (P35453 263-343 T313A): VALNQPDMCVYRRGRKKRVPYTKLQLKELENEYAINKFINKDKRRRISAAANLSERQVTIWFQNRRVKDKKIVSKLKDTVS
Sequence of VAX1 (Homo sapiens, UniProt Q5SQQ9 86-172, K157R) (Q5SQQ9 86-172 K157R): as the sequence (Q5SQQ9 86-172 T142I) above, with I57T, K72R counted along it
Sequence of MSX2 (Homo sapiens, UniProt P35548 130-214, R199I) (P35548 130-214 R199I): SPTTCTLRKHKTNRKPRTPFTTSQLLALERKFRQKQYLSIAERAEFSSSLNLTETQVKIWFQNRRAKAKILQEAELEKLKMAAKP
Sequence of VAX1 (Homo sapiens, UniProt Q5SQQ9 86-172) (Q5SQQ9 86-172): as the sequence (Q5SQQ9 86-172 T142I) above, with I57T counted along it

Regarding TGGCATAA, the binding signal with HOXB4 [1] was 10 upbm affinity estimate (log intensity, higher = more binding, comparable within an allelic series); with HOXB4 [2] it was 9.76 upbm affinity estimate (log intensity, higher = more binding, comparable within an allelic series).
On to AATGATTA, for which the binding signal was 13.1 upbm affinity estimate (log intensity, higher = more binding, comparable within an allelic series) in the assay with HOXB4 [1]; 12 upbm affinity estimate (log intensity, higher = more binding, comparable within an allelic series) with HOXA4; 13.8 upbm affinity estimate (log intensity, higher = more binding, comparable within an allelic series) in the assay with HOXB4 [2].
GCAGGGCC: the binding signal with HOXB4 [1] is 7.4 upbm affinity estimate (log intensity, higher = more binding, comparable within an allelic series); with HOXC10 [3], 10 upbm affinity estimate (log intensity, higher = more binding, comparable within an allelic series); with HOXB4 [2] it was 7.46 upbm affinity estimate (log intensity, higher = more binding, comparable within an allelic series); with HOXC10 [4], 10 upbm affinity estimate (log intensity, higher = more binding, comparable within an allelic series); with VAX1 [5], 6.92 upbm affinity estimate (log intensity, higher = more binding, comparable within an allelic series); with VAX1 [6] it was 7 upbm affinity estimate (log intensity, higher = more binding, comparable within an allelic series). Besides, the binding signal in the assay with VAX1 [7] was 6.86 upbm affinity estimate (log intensity, higher = more binding, comparable within an allelic series).
On to CGGGACCA, for which the binding signal in the assay with HOXB4 [1] was 7.51 upbm affinity estimate (log intensity, higher = more binding, comparable within an allelic series); with HOXC10 [3] it was 10.1 upbm affinity estimate (log intensity, higher = more binding, comparable within an allelic series); with HOXB4 [2] it was 7.58 upbm affinity estimate (log intensity, higher = more binding, comparable within an allelic series); in the assay with NKX2-6, 9.71 upbm affinity estimate (log intensity, higher = more binding, comparable within an allelic series); with HOXC10 [4], 10.1 upbm affinity estimate (log intensity, higher = more binding, comparable within an allelic series).
In the case of GACCGTGC, the binding signal in the assay with HOXB4 [1] was 7.54 upbm affinity estimate (log intensity, higher = more binding, comparable within an allelic series); in the assay with PRRX1 [8], 9.27 upbm affinity estimate (log intensity, higher = more binding, comparable within an allelic series); with HOXB4 [2], 7.53 upbm affinity estimate (log intensity, higher = more binding, comparable within an allelic series); with PRRX1 [9], 9.23 upbm affinity estimate (log intensity, higher = more binding, comparable within an allelic series).
On to CACGTGCG, for which the binding signal in the assay with HOXB4 [1] was 7.64 upbm affinity estimate (log intensity, higher = more binding, comparable within an allelic series); with HOXB4 [2] it was 7.71 upbm affinity estimate (log intensity, higher = more binding, comparable within an allelic series).
For CCCGAGGA, the binding signal was 7.28 upbm affinity estimate (log intensity, higher = more binding, comparable within an allelic series) in the assay with HOXB4 [1] and 7.6 upbm affinity estimate (log intensity, higher = more binding, comparable within an allelic series) with HOXB4 [2].
With CGCTGGCC, the binding signal with HOXB4 [1] was 7.45 upbm affinity estimate (log intensity, higher = more binding, comparable within an allelic series); in the assay with PAX4 [10], 8.99 upbm affinity estimate (log intensity, higher = more binding, comparable within an allelic series); with PAX4 [11] it was 9.12 upbm affinity estimate (log intensity, higher = more binding, comparable within an allelic series); with HOXB4 [2], 7.53 upbm affinity estimate (log intensity, higher = more binding, comparable within an allelic series); in the assay with ALX3 [12], 7.62 upbm affinity estimate (log intensity, higher = more binding, comparable within an allelic series); with PAX4 [13], 9.12 upbm affinity estimate (log intensity, higher = more binding, comparable within an allelic series). In addition, the binding signal with PAX4 [14] was 9.1 upbm affinity estimate (log intensity, higher = more binding, comparable within an allelic series); with ALX3 [15], 7.39 upbm affinity estimate (log intensity, higher = more binding, comparable within an allelic series); in the assay with PAX4 [16], 9.14 upbm affinity estimate (log intensity, higher = more binding, comparable within an allelic series); with ALX3 [17], 7.58 upbm affinity estimate (log intensity, higher = more binding, comparable within an allelic series); with ALX3 [18], 7.61 upbm affinity estimate (log intensity, higher = more binding, comparable within an allelic series); in the assay with PAX4 [19], 9.18 upbm affinity estimate (log intensity, higher = more binding, comparable within an allelic series). Besides, the binding signal in the assay with ALX3 [20] was 7.65 upbm affinity estimate (log intensity, higher = more binding, comparable within an allelic series).
On to AGACCAGC, for which the binding signal with HOXB4 [1] is 7.43 upbm affinity estimate (log intensity, higher = more binding, comparable within an allelic series); with PAX4 [10], 9.14 upbm affinity estimate (log intensity, higher = more binding, comparable within an allelic series); with PAX4 [11] it was 9.21 upbm affinity estimate (log intensity, higher = more binding, comparable within an allelic series); with HOXB4 [2] it was 7.5 upbm affinity estimate (log intensity, higher = more binding, comparable within an allelic series); in the assay with PAX4 [13], 9.31 upbm affinity estimate (log intensity, higher = more binding, comparable within an allelic series); with PAX4 [14], 9.23 upbm affinity estimate (log intensity, higher = more binding, comparable within an allelic series). Also, the binding signal was 9.22 upbm affinity estimate (log intensity, higher = more binding, comparable within an allelic series) in the assay with PAX4 [16] and 9.29 upbm affinity estimate (log intensity, higher = more binding, comparable within an allelic series) with PAX4 [19].
As to AATAGCCA, the binding signal in the assay with HOXB4 [1] was 10.2 upbm affinity estimate (log intensity, higher = more binding, comparable within an allelic series); with HOXB4 [2] it was 10.3 upbm affinity estimate (log intensity, higher = more binding, comparable within an allelic series).
As for GAGCCGGC, the binding signal with HOXB4 [1] was 7.56 upbm affinity estimate (log intensity, higher = more binding, comparable within an allelic series); with HOXC10 [3], 10 upbm affinity estimate (log intensity, higher = more binding, comparable within an allelic series); in the assay with HOXB4 [2] it was 7.62 upbm affinity estimate (log intensity, higher = more binding, comparable within an allelic series); in the assay with NKX2-6, 9.46 upbm affinity estimate (log intensity, higher = more binding, comparable within an allelic series); with MSX2 [21], 9.47 upbm affinity estimate (log intensity, higher = more binding, comparable within an allelic series); with ALX3 [12] it was 7.82 upbm affinity estimate (log intensity, higher = more binding, comparable within an allelic series). Besides, the binding signal is 9.91 upbm affinity estimate (log intensity, higher = more binding, comparable within an allelic series) in the assay with HOXC10 [4]; 9.45 upbm affinity estimate (log intensity, higher = more binding, comparable within an allelic series) in the assay with MSX2 [22]; 7.87 upbm affinity estimate (log intensity, higher = more binding, comparable within an allelic series) with ALX3 [15]; 7.74 upbm affinity estimate (log intensity, higher = more binding, comparable within an allelic series) with ALX3 [17]; 7.7 upbm affinity estimate (log intensity, higher = more binding, comparable within an allelic series) with ALX3 [18]; 9.45 upbm affinity estimate (log intensity, higher = more binding, comparable within an allelic series) with MSX2 [23]. For the same sequence, in the assay with ALX3 [20], the binding signal is 7.79 upbm affinity estimate (log intensity, higher = more binding, comparable within an allelic series).
In the case of CCCGCGGG, the binding signal with HOXB4 [1] was 8.38 upbm affinity estimate (log intensity, higher = more binding, comparable within an allelic series); in the assay with PRRX1 [8] it was 9.46 upbm affinity estimate (log intensity, higher = more binding, comparable within an allelic series); in the assay with HOXA2 [24], 7.19 upbm affinity estimate (log intensity, higher = more binding, comparable within an allelic series); with HOXB4 [2] it was 7.82 upbm affinity estimate (log intensity, higher = more binding, comparable within an allelic series); in the assay with HOXA2 [25], 10.4 upbm affinity estimate (log intensity, higher = more binding, comparable within an allelic series); with HOXA2 [26], 10.4 upbm affinity estimate (log intensity, higher = more binding, comparable within an allelic series). In addition, the binding signal in the assay with PRRX1 [9] was 9.2 upbm affinity estimate (log intensity, higher = more binding, comparable within an allelic series); in the assay with HOXA2 [27], 7.26 upbm affinity estimate (log intensity, higher = more binding, comparable within an allelic series).
Regarding CGGGGGGA, the binding signal in the assay with HOXB4 [1] was 7.79 upbm affinity estimate (log intensity, higher = more binding, comparable within an allelic series); with HOXA2 [24] it was 7.04 upbm affinity estimate (log intensity, higher = more binding, comparable within an allelic series); with HOXB4 [2], 7.87 upbm affinity estimate (log intensity, higher = more binding, comparable within an allelic series); with HOXD13 [28], 8.99 upbm affinity estimate (log intensity, higher = more binding, comparable within an allelic series); with HOXA2 [25], 10.1 upbm affinity estimate (log intensity, higher = more binding, comparable within an allelic series); with HOXD13 [29], 9.17 upbm affinity estimate (log intensity, higher = more binding, comparable within an allelic series). In addition, the binding signal is 9.29 upbm affinity estimate (log intensity, higher = more binding, comparable within an allelic series) with HOXD13 [30]; 10.3 upbm affinity estimate (log intensity, higher = more binding, comparable within an allelic series) with HOXA2 [26]; 7.09 upbm affinity estimate (log intensity, higher = more binding, comparable within an allelic series) with HOXA2 [27].
On to GTCGATGA, for which the binding signal with HOXB4 [1] is 9.83 upbm affinity estimate (log intensity, higher = more binding, comparable within an allelic series); with HOXB4 [2] it was 9.24 upbm affinity estimate (log intensity, higher = more binding, comparable within an allelic series).
In the case of CAATAAGA, the binding signal is 9.65 upbm affinity estimate (log intensity, higher = more binding, comparable within an allelic series) in the assay with HOXB4 [1] and 9.56 upbm affinity estimate (log intensity, higher = more binding, comparable within an allelic series) with HOXB4 [2].
With GGACCGAC, the binding signal with HOXB4 [1] is 7.66 upbm affinity estimate (log intensity, higher = more binding, comparable within an allelic series); in the assay with HOXB4 [2], 7.41 upbm affinity estimate (log intensity, higher = more binding, comparable within an allelic series).
As to AAACGAGT, the binding signal with HOXB4 [1] was 9.6 upbm affinity estimate (log intensity, higher = more binding, comparable within an allelic series); with HOXB4 [2], 9.41 upbm affinity estimate (log intensity, higher = more binding, comparable within an allelic series).
